The whole screen tested about 280,000 compounds, of which about 1,100 (0.39%) were called active. A call without a number means that no potency is given here. Another 7% or so got no clear call; they are omitted. Calls follow the shape of the dose curve; as a rule, active = well fitted inhibition curve with a large enough effect; inconclusive = small, poorly fitted or top-dose-only effect, or effect the other way; inactive = flat fitted curve, though single readings scatter. This excerpt belongs to a sample that is enriched for actives.
target: Microtubule-associated protein tau (Homo sapiens) (UniProt P10636); assay: qHTS for Inhibitors of Tau Fibril Formation, Fluorescence Polarization; settings: K18 P301L tau heparin fibrillization, Alexa594 FP, 6 h; series mostly up to 57.7 µM; also: nearly all actives have a fitted effect of over 55% in size
Text: NIH Molecular Libraries Probe Production Network [MLPCN]
NIH Chemical Genomics Center [NCGC]
Assay Provider: Carlo Ballatore, University of Pennsylvania
The microtubule-associated protein tau is an abundant protein in the axons of neurons that stabilizes microtubules. With its ability to modulate microtubule dynamics, tau contributes directly or indirectly, to key structural and regulatory cellular functions. Particularly important is the influence tau exerts on axonal transport, which allows signaling molecules, trophic factors and other essential cellular constituents to travel along the axons. Under pathological conditions, tau becomes sequestered into insoluble aggregates called neurofibrillary tangles. This phenomenon is believed to have pathological consequences by promoting axonal transport deficits that ultimately lead to synaptic dysfunction and neuronal loss. To identify inhibitors of tau aggregation, a heparin-induced tau fibril formation assay was used that employed a recombinantly expressed fragment of tau, K18 (Q242-E372), bearing a P301L mutation (Gustke et al. 1994; Hong et al. 1998).
Gustke, N., B. Trinczek, et al. (1994). "Domains of tau protein and interactions with microtubules." Biochemistry 33(32): 9511-22.
Hong, M., V. Zhukareva, et al. (1998).
Li, W. and V. M. Lee (2006). "Characterization of two VQIXXK motifs for tau fibrillization in vitro." Biochemistry 45(51): 15692-701.
von Bergen, M., S. Barghorn, et al. (2001). "Mutations of tau protein in frontotemporal dementia promote aggregation of paired helical filaments by enhancing local beta-structure." J Biol Chem 276(51): 48165-74.
NCGC Assay Protocol Summary:
For screening, 2 uL/well human K18 P301L (15 uM unlabeled and 0.24 uM Alexa 594-labeled tau final concentrations) in reagent buffer (100 mM sodium acetate pH 7) was dispensed into black solid 1536-well plates (Grenier) using a solenoid-based dispenser. Following transfer of 23 nL compound or DMSO vehicle by a pin tool, 2 uL/well heparin (20 uM final concentration) in reagent buffer was added and the plate centrifuged 15 s at 1000 RPM. Plates were incubated 6 hr at 37 C and then 1 uL/well ThT (30 uM final concentration) was added. After a 1 hr ambient incubation, the plates were read by an Envision (Perkin Elmer) to monitor Alexa 594 FP (555 nm excitation and 632 nm emission).
Keywords: NIH Roadmap, MLPCN, MLI, MLSMR, NCGC, qHTS, tau, tauopathies, Alzheimer's disease, fibril, neurodegeneration, aggregation
Potency is read from the fitted curve at half-maximal effect.

Sequence of Microtubule-associated protein tau (Homo sapiens) (P10636 561-689 P618L limits assumed): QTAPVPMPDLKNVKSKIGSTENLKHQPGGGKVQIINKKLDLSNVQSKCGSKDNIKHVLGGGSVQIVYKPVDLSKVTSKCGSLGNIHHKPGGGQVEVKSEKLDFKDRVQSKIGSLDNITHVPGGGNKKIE

SMILES	Potency
c1ccc2sc(SNC3CCCCC3)nc2c1	inactive
CN(C)[C@@H]1C(=O)C(C(N)=O)=C(O)[C@@]2(O)C(=O)C3=C(O)c4c(O)cccc4[C@@](C)(O)C3CC12 (stereo not given in full)	inactive
CCCN(C/C=C/I)C1CCc2ccc(O)cc2C1 (stereo not given)	inactive
CO[C@@H]1C[C@@H](C[C@H]2CC[C@H](C)[C@@H]([C@@H](C)C(=O)O)O2)O[C@]2(O[C@](C)([C@H]3CC[C@@](C)(C4OC([C@H]5O[C@@](O)(CO)[C@H](C)C[C@@H]5C)C[C@@H]4C)O3)C[C@H]2C)[C@@H]1C (stereo not given in full)	inactive
CC[N+](C)(CC)CCC[n+]1c(-c2ccccc2)c2cc(N)ccc2c2ccc(N)cc21	6.31 µM (active)

From PubChem BioAssay AID1468 (National Center for Advancing Translational Sciences (NCATS), 2008)
